Assay outcomes from PubChem.
Shown are actives, neighbours in structure and some others; about 4.6% of the full set was active somewhere.
D1 ag: Allosteric Agonists of the Human D1 Dopamine Receptor: qHTS; HEK293 T-REx D1 cells, calcium flux, agonist mode; activation, % at 2 µM; hit rate 1% among 360,000; AID 504660, 2011; also: 0% is about no effect
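Tetracycline-induced HEK293 TREx D1 cells, force-coupled to calcium signalling, were dye-loaded with a no-wash calcium kit. Compound was pin-added after a 10 s baseline. Fluorescence was read kinetically at 1 cycle/s for 180 s, with calcium rises flagged as agonism.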
TRHR ag: qHTS for Small Molecule Agonists and Allosteric Enhancers of Human TRH Receptor: Primary Screen for Agonists; TRHR cells, calcium flux fluo-8, FDSS agonist mode; Thyrotropin-releasing hormone receptor (Homo sapiens), P34981; hit rate 0.18% among 360,000; AID 493084, 2011; activation, % at 2 µM; also: 0% is about no effect
Target sequence (P34981 whole entry, looked up): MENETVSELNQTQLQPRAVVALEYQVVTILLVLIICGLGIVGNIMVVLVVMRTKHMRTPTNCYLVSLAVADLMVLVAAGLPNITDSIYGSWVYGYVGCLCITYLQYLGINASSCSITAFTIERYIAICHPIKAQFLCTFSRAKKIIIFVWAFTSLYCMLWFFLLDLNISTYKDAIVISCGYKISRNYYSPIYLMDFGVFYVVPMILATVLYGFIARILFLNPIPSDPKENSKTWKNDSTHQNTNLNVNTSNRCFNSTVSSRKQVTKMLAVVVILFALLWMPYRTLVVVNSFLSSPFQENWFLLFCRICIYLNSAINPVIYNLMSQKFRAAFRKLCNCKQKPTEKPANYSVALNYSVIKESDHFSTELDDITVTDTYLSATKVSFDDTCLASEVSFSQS
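TRHR-expressing cells, plated overnight in medium with 10% serum, were loaded with fluo-8 calcium dye at room temperature. After a 10 s baseline, library compound was pin-added and calcium release was recorded kinetically (ex 480/em 530) as agonist response.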
TRHR PAM: qHTS for Small Molecule Agonists and Allosteric Enhancers of Human TRH Receptor: Primary Screen for Enhancers | Thyrotropin-releasing hormone receptor (Homo sapiens), P34981 | AID 493056, 2011 | TRHR cells, fluo-8 calcium fluorescence, EC20 TRH enhancement | hit rate 0.66% among 360,000 | enhancement, % at 2 µM; in the data active = enhancement above about 30%; also: 0% is about no effect
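Enhancer read-out: after compound pinning and an initial kinetic agonist-mode read, an EC20 of TRH (10 nM final) was injected and fluo-8 calcium signal (Ex 480/Em 530) followed at 1 s/cycle for 100 cycles in TRHR-expressing cells.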
D1 antag: Antagonist of Human D 1 Dopamine Receptor: qHTS. D(1A) dopamine receptor (Homo sapiens), P21728. HEK293 TREx D1 cells, calcium flux, dopamine EC80; stronger effect = lower value. activity change, negative = inhibition, % at 10 µM. hit rate 3.2% among 360,000; in the data active = activity change below about -30%; also: % is scaled to controls: 0 for no effect and ±100 for the full control effect
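Tetracycline-induced HEK293 Trex D1 cells, force-coupled to calcium, dye-loaded; compounds added and read 180 s, then EC80 dopamine added and calcium flux tracked kinetically another 180 s.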
D1 potentiator: Potentiators of Human D1 Dopamine Receptor: qHTS; HEK293 TREx D1 cells, calcium flux, dopamine EC20 potentiation; D(1A) dopamine receptor (Homo sapiens), P21728; potentiation, % at 10 µM; hit rate 0.036% among 360,000; AID 504651, 2011; in the data active = potentiation above about 30%; also: 0% is about no effect
* hit, by the source's call; . = no result given. Rule as the data show it, unless noted: active = activation above about 30%; inactive = the rest.

SMILES	D1 ag	TRHR ag	TRHR PAM	D1 antag	D1 potentiator
COc1ccc(C(=O)c2sc(Nc3ccccc3)nc2N)cc1OC	1.3	0.4	32.7*	5.7	-2.4
O=C(COC(=O)CNC(=O)c1ccc(Br)cc1)Nc1nnc(-c2ccccc2)o1	4.5	0.1	-3.8	-37.8*	0.0
COc1ccc(Br)cc1CNC(=O)c1ccc2c(c1)nc1n2CCCCC1	1.4	-0.7	-9.9	3.5	0.0
Cc1ccc([N+](=O)[O-])cc1NC(=S)NCCc1ccccc1	23.4	-0.1	-5.2	-35.8*	-4.1
COc1ccc(NC(=O)CSc2nc3ccccc3n2CC(=O)N2CCCC(C)C2)cc1 (stereo unspecified)	-2.1	-0.5	1.8	-0.2	0.2
CC1CC(C)CN(CC(=O)N2CCc3[nH]c4ccccc4c3C2)C1 (stereo unspecified)	9.5	-0.5	0.8	-6.2	0.5
CC1C/C(=N/O)C(C)CN1 (stereo unspecified)	2.3	1.2	34.0*	10.9	3.4
O=C(NCc1ccccc1Cl)C1CCCN(S(=O)(=O)c2cnc[nH]2)C1 (stereo unspecified)	3.4	0.3	-8.0	-44.2*	.
Clc1ccc(CN2CCN(c3ncccn3)CC2)c(Cl)c1	6.7	-1.3	-4.3	-37.3*	-4.0
CCOC(=O)N1CCC(NS(=O)(=O)c2cc(Br)cnc2N)CC1	2.1	-0.2	9.6	-30.0*	-8.3
COc1ccc(N(CC(=O)N/N=C/c2ccc(F)cc2)S(=O)(=O)c2ccccc2)cc1	3.5	-0.1	10.6	-7.7	-5.8
Cc1nc2cc3ccccc3cc2n1C	0.3	0.0	4.6	3.1	0.7
O=S1(=O)N=C(N=Nc2c(O)[nH]c3ccccc23)c2ccccc21	4.4	0.0	-2.5	-33.8*	0.2
O=[S+]([O-])(c1ccc2c(c1)OCCO2)N1CCN([S+](=O)([O-])c2c(F)cc(O)cc2F)CC1	1.7	1.1	-3.7	-24.1	-4.2
COc1ccc(C2CC(=O)c3cc(-c4nc(-c5cccc([N+](=O)[O-])c5)cs4)c(=O)n(-c4ccccc4N)c3C2)cc1 (stereo unspecified)	4.1	-0.7	16.7	8.8	-0.2
COc1ccc(OC)c(/C=C2\NC(=O)NC2=O)c1	4.0	-0.8	-2.4	2.3	12.8
O=c1c2cc3c(cc2n(Cc2cccc(Cl)c2)c(=O)n1Cc1nc(-c2ccccc2)no1)OCO3	2.8	0.8	-3.8	-51.8*	-2.6
CSc1nnc(C)c(/C=C/Nc2ccc(C)cc2)n1	45.5*	28.9	0.0	-5.3	-2.4
CN1CCN(c2ccc(CNS(=O)(=O)c3ccccc3)cc2)CC1	4.2	0.5	6.2	-34.7*	-1.7
Cn1c(=O)n(C)c2cc(N3CCOCC3)c(NC(=O)c3ccccc3Br)cc21	-0.5	-1.3	2.9	-43.0*	-2.2
CCc1ccc(-n2nc(C)c3c(C(=O)Nc4cc(OC)cc(OC)c4)cc(C)nc32)cc1	4.0	0.7	4.2	6.5	1.2
Cc1noc(C)c1C(=O)NCCCc1ccccc1	-1.5	0.1	4.4	-9.3	-0.5
CC(SCc1cc(=O)n2c([nH]c3ccccc32)c1C#N)C(=O)O (stereo unspecified)	3.3	1.7	1.6	-32.0*	-3.9
COc1cc(CNc2ccc3[nH]c(=O)[nH]c3c2)ccc1OCc1ccccc1C	3.4	0.3	3.5	-56.8*	1.9
Cc1ccc(C)n1-c1ncn[nH]1	3.0	0.3	30.2*	-3.6	-11.8
CSc1ccccc1NC(=O)c1ccc(CN2CCOCC2)cc1	2.8	-0.7	1.2	0.2	11.9
OCCOCCN1CCN(C(c2ccccc2)c2ccc(Cl)cc2)CC1 (stereo unspecified)	9.5	0.9	4.3	11.0	-3.2
CCN1CCN(c2ccc(NC(=O)c3cccc(OCc4ccccc4)c3)cc2)CC1	38.5*	-0.7	5.3	-0.8	-2.2
CS(=O)(=O)N(Cc1ccc(Cl)cc1)c1ccc(C(=O)NCCC2=CCCCC2)cc1	9.7	-0.5	5.8	4.8	-0.7
